The structures appear in SMILES notation. “And” between values parts separate entries of the source, which are not always exact repeats. Equal values may be shown once. About 3,700 (0.93%) of roughly 400,000 compounds were called active. Roughly 3% stayed inconclusive and do not appear here. This excerpt belongs to a sample that is enriched for actives. Unmarked numbers belong to inactive results. Calls come from the whole dose curve; as a rule, active = well fitted inhibition curve with a large enough effect; inconclusive = small, poorly fitted or top-dose-only effect, or another doubt; inactive = no such curve, though single readings can be large or run the other way.

Drawing on PubChem BioAssay AID504847 (National Center for Advancing Translational Sciences (NCATS), 2011), this text covers max response, negative = inhibition and Potency for 55 compounds.
% is set by controls: 0 for no effect and ±100 for the full control effect; potency is the fitted concentration of half-maximal effect.

Vitamin D3 receptor (Homo sapiens), sequence (P11473 whole entry, looked up): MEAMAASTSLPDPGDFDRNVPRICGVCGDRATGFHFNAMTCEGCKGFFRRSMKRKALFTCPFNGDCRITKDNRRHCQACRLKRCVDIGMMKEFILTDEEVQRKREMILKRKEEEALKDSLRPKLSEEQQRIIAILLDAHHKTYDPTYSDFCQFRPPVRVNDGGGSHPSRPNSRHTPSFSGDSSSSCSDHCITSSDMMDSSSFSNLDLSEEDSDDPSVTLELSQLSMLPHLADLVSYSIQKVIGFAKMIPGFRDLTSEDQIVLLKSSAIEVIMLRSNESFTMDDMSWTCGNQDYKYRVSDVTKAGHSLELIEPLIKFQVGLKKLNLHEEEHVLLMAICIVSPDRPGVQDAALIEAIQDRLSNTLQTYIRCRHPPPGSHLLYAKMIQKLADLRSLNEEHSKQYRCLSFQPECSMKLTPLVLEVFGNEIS

The target of the assay is Vitamin D3 receptor (Homo sapiens) (UniProt P11473). The assay is described as follows: Inhibitors of the vitamin D receptor (VDR): qHTS. The following applies: VDR-SRC2-3 peptide fluorescence polarization, 2 h; max response, negative = inhibition: hits give low values. The procedure, abridged:
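Signal is fluorescence polarization, reporting how far test compounds block the interaction of VDR with the SRC2-3 coregulator peptide after a 2 h room-temperature incubation.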
In general terms: qHTS replaces the single test concentration by a dilution series.
Regarding `CCc1nnc(SCC(=O)Nc2cc(OC)ccc2OC)nc1CC`, the max response, negative = inhibition is 8.11%.

For `Cc1ccc(O)c(NC(=O)c2cc(-c3ccc(F)cc3)no2)c1`, the max response, negative = inhibition was 12%. As to `Cc1cccc(CS(=O)(=O)c2ncc(Cl)c(C(=O)Nc3ccc(F)cc3)n2)c1`, the Potency is 50.1 µM (active). For `Cc1ccc(-n2c(=O)c3cccnc3n2CC(=O)Nc2ccccc2C(F)(F)F)cc1C`, the max response, negative = inhibition is 10.3%.

`O=c1[nH]c(CSc2ncc(-c3ccc(F)cc3)n2Cc2ccco2)nc2ccccc12`: the max response, negative = inhibition was 7.47%. For the compound `CCOc1ccc(N(CC(=O)OC)S(=O)(=O)c2c(C)noc2C)cc1`, the Potency is 89.1 µM (active). For `FC(F)(F)C1CCCN(c2nsc3ccccc23)C1` (stereo not given), the Potency is 20 µM (active). Take `COC(=O)c1c(C)oc2ccc(N(C(=O)Oc3ccccc3)S(=O)(=O)c3ccccc3)cc12`: the max response, negative = inhibition is 2.55%. Same read-out and setting: in the case of `COc1ccc(OC)c(-c2noc(N3CCN(c4cc(Cl)ccc4C)CC3)n2)c1` it was 13.2%; in that of `O=C(Nc1cccc(-c2nc3ccccc3o2)c1)c1cccc(Br)c1`, 4.46%. Same read-out and setting: for `COc1ccccc1N1CCN(C(CNC(=O)C(=O)NCc2ccc(C)cc2)c2cccnc2)CC1` (stereo not given) the value was 1.11%; for `CC(C)NC(=O)N1CC[C@@]2(CCCN(C(=O)c3ccco3)C2)C1`, -6.63%.

With `O=C(Nc1nc2ccc(F)cc2s1)c1nc(SCc2ccccc2F)ncc1Cl`, the max response, negative = inhibition was -2.57%.

For `O=C(Cn1cnc2c(OCc3ccccc3)ncnc21)NCCCn1ccnc1`, the max response, negative = inhibition is 6.56%. Take `COc1ccccc1N1CCN(c2ncnc3sc(C)c(-c4ccccc4)c23)CC1`: the max response, negative = inhibition was 9.44%. On the same count and under the same terms, for `CCOc1ccc(N(CC)C(=O)c2noc3c2COc2ccc(C)cc2-3)cc1` the value was 8.55%.

For `COc1cccc(-c2nc(Nc3ccncc3)c3ccccc3n2)c1`, the max response, negative = inhibition was 16.5%. Consider `CCc1nn(CC(=O)Nc2cccc(C)c2C)c(=O)c2cc3sccc3n12`, for which the max response, negative = inhibition was -8.74%.

`CC1(C)OC2CO[C@]3(COS(N)(=O)=O)OC(C)(C)OC3C2O1` (stereo not given in full): the max response, negative = inhibition is -14.1%.

As to `Cc1cccc(OCCSc2nc3ccc(NC(=O)COc4ccccc4C)cc3s2)c1`, the max response, negative = inhibition was 4.41%.

On to `COc1ccc(N=Nc2c(-c3ccc(OC)cc3)[nH]oc2=O)cc1`, for which the max response, negative = inhibition was -12%.

In the case of `CCS(=O)(=O)c1ncc(N(Cc2ccc(F)cc2)Cc2ccco2)c(C(=O)Nc2cc(C)ccc2C)n1`, the max response, negative = inhibition is -5.22%. As for `CCN(CC)CCNc1ncnc2c1cnn2-c1cc(Cl)ccc1C`, the max response, negative = inhibition was 11.7%. With `CCCCCCCC[C@@H](O)/C=C/C=C/C=C\[C@@H](O)CCCC(=O)O`, the max response, negative = inhibition is 10.9%. With `COc1cccc(NCCC(=O)c2cccc([N+](=O)[O-])c2)c1`, the Potency is 79.4 µM (active). For the compound `COc1ccc(Nc2nc(-c3cccnc3)nc3ccccc23)cn1`, the Potency is 70.8 µM (active). In the case of `COCCNC(=O)CSc1c(C)cnc2c1c(=O)n(C)c(=O)n2C`, the max response, negative = inhibition was 8.06%. For the compound `COc1ccc2c(c1)C(=C(C#N)C#N)C(=O)N2CCc1ccccc1`, the Potency was 50.1 µM (active).

On to `Cc1ccccc1NC(=O)Cn1c(=O)n(CCc2ccccc2)c(=O)c2ccccc21`, for which the max response, negative = inhibition was -10.9%. For `COc1ccc(CNc2nc(-c3ccc(Cl)cc3)nn2S(=O)(=O)c2ccc(C)cc2)cc1`, the max response, negative = inhibition is -0.454%. The same measure, in the same setting: for `CO/N=C(\C(=O)N[C@@H]1C(=O)N2C(C(=O)O)=C(COC(C)=O)CS[C@H]12)c1csc(N)n1` (stereo in doubt) the value was -16.4% and -7.75% and -25.8%. With `O=C(/C=C/c1cn(CC(O)CN2CCc3ccccc32)c2ccccc12)c1ccc(Br)cc1` (stereo not given), the max response, negative = inhibition is 25.1%. As for `CCc1nn(CC(=O)N2CCN(c3ccc(Cl)cc3)CC2)c(=O)c2cc3occc3n12`, the max response, negative = inhibition is 22.3%.

For the compound `COc1cc(C(=O)NCc2ccncc2)cc(Br)c1OCc1ccccc1`, the max response, negative = inhibition is -8.88%. Consider `O=C(Nc1ccccc1N1CCCC1)c1ccc2ccccc2c1`, for which the max response, negative = inhibition is -2.28%.

On to `CN(C)S(=O)(=O)N1CCN(c2ccc([N+](=O)[O-])cc2)CC1`, for which the max response, negative = inhibition is -2.16%. In the case of `Cn1c(=O)c2c(ncn2CC(=O)Nc2cccc(C(F)(F)F)c2)n(C)c1=O`, the max response, negative = inhibition was 2.35%.

In the case of `Cc1ccc(CNC(=O)CCc2c(C)nc3nc(CNC(=O)OC(C)(C)C)nn3c2C)cc1`, the max response, negative = inhibition is 6.84%. On to `C/C(Nc1ccc2oc(=O)ccc2c1)=C1/C(=O)CC2[C@@H]1C2(C)C` (stereo not given in full), for which the max response, negative = inhibition was -29.7%. Regarding `CCOC(=O)c1cc2c(=O)n3ccccc3nc2n(CC2CCCO2)c1=NC(=O)c1ccccc1F` (stereo not given), the max response, negative = inhibition is -16%. `Cc1ccc(C)c(NC(=S)NNC(=S)Nc2ccc(C(C)C)cc2)c1`: the Potency is 35.5 µM (active). Take `COc1ccc(NS(=O)(=O)c2ccc(N3CCOCC3)c(NC(=O)/C=C/C(=O)O)c2)cc1`: the max response, negative = inhibition was 1.49%.

With `CCN1CCC(O)(/C=C/c2ccc(C)cc2)C(C(=O)/C=C/c2ccc(C)cc2)C1` (stereo not given), the Potency was 25.1 µM (active).

For the compound `CCc1nnc(NC(=O)C2CCN(C(=O)c3ccccc3C)CC2)s1`, the max response, negative = inhibition is 0.925%. Turning to `O=C(c1cnn(-c2ccc(F)cc2)c1-n1cccc1)N1CCN(c2ccc(F)cc2)CC1`, the max response, negative = inhibition is -3.32%.

As for `CCNc1ncc2ncc(=O)n(CCc3ccccc3)c2n1`, the max response, negative = inhibition is -21%.

Turning to `CN(C)C(=O)N=NC(=O)N(C)C`, the Potency was 20 µM (active). As to `CCOc1ccc(N(C)S(=O)(=O)c2cc(-c3cnc(C)o3)ccc2OC)cc1`, the max response, negative = inhibition was -2.82%. Regarding `COc1ccc(NC(=O)Cn2c(=O)n(CCC(C)C)c(=O)c3cccnc32)cc1Cl`, the max response, negative = inhibition is 11.2%. For `O=C1/C(=C\c2ccc([N+](=O)[O-])cc2)CS(=O)(=O)C/C1=C/c1ccc([N+](=O)[O-])cc1`, the Potency was 39.8 µM (active). For the compound `COC(=O)c1sc(-c2ccc(C(C)(C)C)cc2)cc1NC(=O)/C=C/C(=O)O`, the Potency is 28.2 µM (active). With `CCN(CCCNC(=O)c1cc2cc3cc(OC)ccc3nc2s1)c1ccccc1`, the max response, negative = inhibition is -7.19%. As for `Cc1ccc(Cn2c(=O)n(CCCC(=O)NCc3ccccc3Cl)c(=O)c3ccccc32)cc1`, the Potency is 89.1 µM (active). As for `O=[N+]([O-])c1ccccc1S(=O)(=O)Nc1cccc2cccnc12`, the max response, negative = inhibition is 0.987% and -18.8%. Take `COc1ccc(Cc2n[nH]c(=S)n2NC(=O)Nc2ccc(C)cc2)cc1`: the max response, negative = inhibition was -6.31%.
